Experimental data published in PubChem BioAssay (Tox21).
Results filed as inconclusive are left out. Calls of active or inactive are those of the source. Unless noted, calls follow the shape of the dose curve; as a rule, active = well fitted curve in the direction sought with a large enough effect in the repeat runs; inconclusive = weak or mixed curves; inactive = no such curve, though single readings can be large; an effect the other way counts as inactive or inconclusive.

Columns and labels:
[1] = qHTS assay to identify small molecule that activate the aryl hydrocarbon receptor (AhR) signaling pathway - cell viability counter screen (AID 743086);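 also: HepG2 liver cells carrying the AhR DRE luciferase reporter; series mostly up to about 70 µM; nearly all actives have a fitted effect of over 45% in size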
Procedure, shortened: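 HepG2-AhR-luc (HG2L7.5c1) cells, 4000/well, treated 24 h at 37 C with compound; viability measured as CellTiter-Fluor fluorescence after 30 min in the same wells as the luciferase read.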

[2] = target: Peroxisome proliferator-activated receptor gamma (Homo sapiens) (UniProt P37231); assay: qHTS assay to identify small molecule agonists of the peroxisome proliferator-activated receptor gamma (PPARg) signaling pathway (AID 743094; active = well fitted activation curve with a large enough effect in the signal ratio in the repeat runs, not every such curve was filed as active; the % refers to the signal ratio)
Procedure, shortened: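 Reporter activation was scored by fluorescence of cleaved LiveBLAzer B/G substrate (1 h, room temperature) in PPARg-bla HEK293H cells previously treated 17 h at 37C with DMSO-dissolved compounds.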

[3] = qHTS assay to identify small molecule antagonists of the peroxisome proliferator-activated receptor gamma (PPARg) signaling pathway - cell viability counter screen (AID 743194); also: nearly all actives have a fitted effect of over 55% in size
Procedure, shortened: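 Cytotoxicity counter screen in PPARg-bla HEK293H cells, same wells as reporter assay. Compounds plus 50 nM rosiglitazone (final) for 17 h at 37 C, then viability read by CellTiter-Glo luminescence.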

[4] = qHTS assay for small molecule agonists of the antioxidant response element (ARE) signaling pathway (AID 743202; active = well fitted activation curve with a large enough effect in the signal ratio in the repeat runs, not every such curve was filed as active; the % refers to the signal ratio)
Procedure, shortened: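 HepG2 ARE-bla reporter line, 2,000 cells/well; 5 h preincubation 37 C/5% CO2; compound (DMSO) 16 h 37 C; B/G FRET substrate 2 h RT; fluorescence intensity.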

[5] = qHTS assay for small molecule agonists of the antioxidant response element (ARE) signaling pathway - cell viability counter screen (AID 743203; calls by dose curve; also: nearly all actives have a fitted effect of over 55% in size)
Procedure, shortened: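 Viability counter screen: stably transfected ARE-bla HepG2 line, 16 hrs compound exposure at 37C/5% CO2, ATP-based CellTiter-Glo luminescence measured in the reporter wells.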

[6] = qHTS assay for small molecule activators of the heat shock response signaling pathway - cell viability counter screen (AID 743209); also: nearly all actives have a fitted effect of over 50% in size
Procedure, shortened: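 Viability of HSE-bla HeLa cells is measured with CellTiter-Glo in the wells already used for the reporter read. Compound exposure lasts 5 h at 37 C, and luminescence is read after 30 min at room temperature.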

[7] = qHTS assay for small molecule activators of the heat shock response signaling pathway (AID 743210; active = well fitted activation curve with a large enough effect in the signal ratio in the repeat runs, with a control signal flat, not every such curve was filed as active; the % refers to the signal ratio;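 also: HeLa cells with beta-lactamase reporter driven by heat shock elements; series mostly up to about 63 µM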)
Procedure, shortened: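 Beta-lactamase reporter read-out: FRET substrate fluorescence after 2.5 h at RT, following 5 h compound treatment at 37 C of HeLa cells carrying HSE-driven bla reporter; quantitative HTS format.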

[8] = qHTS assay to identify small molecule agonists of the peroxisome proliferator-activated receptor delta (PPARd) signaling pathway - cell viability counter screen (AID 743211); also: nearly all actives have a fitted effect of over 55% in size
Procedure, shortened: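 Viability was measured as CellTiter-Glo luminescence (30 min, room temperature) in the same wells as the beta-lactamase readout. GeneBLAzer PPARd UAS-bla HEK293H cells received compound after 5 h plating and were incubated 17 h at 37 C.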

[9] = target: Peroxisome proliferator-activated receptor delta (Homo sapiens) (UniProt Q03181); assay: qHTS assay to identify small molecule agonists of the peroxisome proliferator-activated receptor delta (PPARd) signaling pathway (AID 743212; calls by dose curve)
Procedure, shortened: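 Read-out: beta-lactamase FRET fluorescence after 2 h room-temperature incubation with LiveBLAzer B/G substrate. Cells were HEK293H carrying a UAS-bla reporter for PPARd, treated at 37 C with DMSO-dissolved compounds.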

[10] = qHTS assay to identify small molecule antagonists of the peroxisome proliferator-activated receptor delta (PPARd) signaling pathway - cell viability counter screen (AID 743213); also: nearly all actives have a fitted effect of over 50% in size
Procedure, shortened: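 Agonist-stimulated (L165041, 300 nM final) HEK293H PPARd UAS-bla cells are exposed to compounds for 17 h at 37 C, and ATP-based luminescence (CellTiter-Glo) from the same wells reports cytotoxicity.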

[11] = target: Peroxisome proliferator-activated receptor delta (Homo sapiens) (UniProt Q03181); assay: qHTS assay to identify small molecule antagonists of the peroxisome proliferator-activated receptor delta (PPARd) signaling pathway (AID 743215; active = well fitted inhibition curve with a large enough effect in the signal ratio in the repeat runs, not every such curve was filed as active; the % refers to the signal ratio; also: series mostly up to about 62 µM)
Procedure, shortened: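 Plated HEK293H PPARd-bla cells rested 5 h at 37 C and 5% CO2. Compound, then agonist L165041 at 300 nM final, was added; 17 h at 37 C followed. Substrate loading, 2 h room temperature, fluorescence measured.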

[12] = qHTS assay to identify small molecule agonists of the farnesoid-X-receptor (FXR) signaling pathway - cell viability counter screen (AID 743218); also: nearly all actives have a fitted effect of over 45% in size
Procedure, shortened: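 Viability of FXR-bla HEK 293T cells is measured by ATP-based CellTiter-Glo luminescence following 16 h compound treatment at 37 C and a prior 2 h room-temperature beta-lactamase substrate step.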

[13] = qHTS assay to identify small molecule antagonists of the farnesoid-X-receptor (FXR) signaling pathway - cell viability counter screen (AID 743221; active = well fitted cell-killing curve with a large enough effect in the repeat runs, not every such curve was filed as active; also: nearly all actives have a fitted effect of over 50% in size)
Procedure, shortened: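 Cytotoxicity counter screen run in the FXR-bla reporter wells: HEK 293T cells exposed to compound with 50 uM (final) chenodeoxycholic acid for 16 h, 37 C, then viability measured by CellTiter-Glo luminescence after 30 min, room temperature.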

[14] = target: Vitamin D3 receptor (Homo sapiens) (UniProt P11473); assay: qHTS assay to identify small molecule antagonists of the vitamin D receptor (VDR) signaling pathway (AID 743223; active = well fitted inhibition curve with a large enough effect in the signal ratio in the repeat runs, not every such curve was filed as active; the % refers to the signal ratio)
Procedure, shortened: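 Antagonist mode: compound added to VDR-bla cells alongside agonist 1alpha,25-dihydroxyvitamin D3 (3 nM final), incubation 16 h at 37C. Read-out is LiveBLAzer FRET fluorescence, 2 h at room temperature.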

[15] = qHTS assay to identify small molecule agonists of the vitamin D receptor (VDR) signaling pathway - cell viability counter screen (AID 743224); also: series mostly up to about 63 µM; nearly all actives have a fitted effect of over 50% in size
Procedure, shortened: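 Compounds were pin-transferred onto VDR-bla cells plated 4 h earlier; following 16 h incubation at 37C, cell viability was quantified by CellTiter-Glo luminescence after 30 min at room temperature.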

[16] = target: Vitamin D3 receptor (Homo sapiens) (UniProt P11473); assay: qHTS assay to identify small molecule agonists of the vitamin D receptor (VDR) signaling pathway (AID 743222; calls by dose curve)
Procedure, shortened: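 Fluorescence from cleaved LiveBLAzer B/G FRET substrate served as readout. VDR-bla cells had been treated 16 h at 37C with test compounds in DMSO, following a 4 h settling period, and substrate was loaded for 2 h at RT.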

[17] = target: Bile acid receptor (Homo sapiens) (UniProt Q96RI1); assay: qHTS assay to identify small molecule agonists of the farnesoid-X-receptor (FXR) signaling pathway (AID 743220; active = well fitted activation curve with a large enough effect in the signal ratio in the repeat runs, not every such curve was filed as active; the % refers to the signal ratio)
Procedure, shortened: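 FXR-UAS-bla HEK 293T cells carrying a UAS-driven beta-lactamase reporter were plated for 5 h at 37C/5% CO2, then exposed to DMSO-dissolved Tox21 10K compounds for 16 h at 37C. A LiveBLAzer B/G FRET substrate was loaded for 2 h at room temperature before fluorescence reading.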

[18] = target: Bile acid receptor (Homo sapiens) (UniProt Q96RI1); assay: qHTS assay to identify small molecule antagonists of the farnesoid-X-receptor (FXR) signaling pathway (AID 743217; active = well fitted inhibition curve with a large enough effect in the signal ratio in the repeat runs, not every such curve was filed as active; the % refers to the signal ratio)
Procedure, shortened: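 Screen of the Tox21 10K library in quantitative HTS format using FXR-UAS-bla HEK 293T reporter cells. Agonist chenodeoxycholic acid, 50 uM final, added with compounds; 16 h incubation at 37 °C; beta-lactamase FRET fluorescence measured.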

[19] = target: Peroxisome proliferator-activated receptor gamma (Homo sapiens) (UniProt P37231); assay: qHTS assay to identify small molecule antagonists of the peroxisome proliferator-activated receptor gamma (PPARg) signaling pathway (AID 743191; calls by dose curve; also: series mostly up to about 63 µM; nearly all actives have a fitted effect of over 30% in size)
Procedure, shortened: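 GeneBLAzer PPARg UAS-bla HEK293H cells, 5 h post-plating, exposed to compounds 17 h at 37C. LiveBLAzer B/G FRET substrate added for 1 h at room temperature; beta-lactamase reporter read by fluorescence intensity.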

Measured: Potency

Peroxisome proliferator-activated receptor gamma (Homo sapiens), sequence (P37231 whole entry, looked up): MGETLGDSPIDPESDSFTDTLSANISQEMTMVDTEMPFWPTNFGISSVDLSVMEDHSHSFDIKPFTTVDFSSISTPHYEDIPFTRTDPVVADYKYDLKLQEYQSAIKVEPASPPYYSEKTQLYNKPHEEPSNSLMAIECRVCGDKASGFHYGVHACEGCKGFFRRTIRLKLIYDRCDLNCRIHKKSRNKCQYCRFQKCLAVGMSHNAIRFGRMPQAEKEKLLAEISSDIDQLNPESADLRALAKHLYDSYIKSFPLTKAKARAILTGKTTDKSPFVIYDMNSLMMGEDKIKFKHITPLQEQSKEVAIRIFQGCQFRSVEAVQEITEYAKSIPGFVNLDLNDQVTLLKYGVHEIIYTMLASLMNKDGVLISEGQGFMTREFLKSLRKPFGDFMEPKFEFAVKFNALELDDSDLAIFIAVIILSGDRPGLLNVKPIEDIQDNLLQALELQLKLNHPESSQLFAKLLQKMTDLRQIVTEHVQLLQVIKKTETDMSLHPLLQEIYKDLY
Vitamin D3 receptor (Homo sapiens), sequence (P11473 whole entry, looked up): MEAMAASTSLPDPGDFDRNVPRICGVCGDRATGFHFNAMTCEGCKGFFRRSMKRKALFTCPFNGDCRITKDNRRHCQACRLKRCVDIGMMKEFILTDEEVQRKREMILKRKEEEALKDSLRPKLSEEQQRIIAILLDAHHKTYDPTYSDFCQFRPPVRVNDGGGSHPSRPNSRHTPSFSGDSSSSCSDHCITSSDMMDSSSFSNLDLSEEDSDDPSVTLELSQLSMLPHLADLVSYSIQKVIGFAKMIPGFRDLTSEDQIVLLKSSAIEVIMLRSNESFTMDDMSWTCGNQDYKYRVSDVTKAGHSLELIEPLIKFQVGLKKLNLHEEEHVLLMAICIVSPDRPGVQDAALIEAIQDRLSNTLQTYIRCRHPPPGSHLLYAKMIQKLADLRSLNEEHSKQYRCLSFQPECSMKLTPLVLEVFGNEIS
Bile acid receptor (Homo sapiens), sequence (Q96RI1 whole entry, looked up): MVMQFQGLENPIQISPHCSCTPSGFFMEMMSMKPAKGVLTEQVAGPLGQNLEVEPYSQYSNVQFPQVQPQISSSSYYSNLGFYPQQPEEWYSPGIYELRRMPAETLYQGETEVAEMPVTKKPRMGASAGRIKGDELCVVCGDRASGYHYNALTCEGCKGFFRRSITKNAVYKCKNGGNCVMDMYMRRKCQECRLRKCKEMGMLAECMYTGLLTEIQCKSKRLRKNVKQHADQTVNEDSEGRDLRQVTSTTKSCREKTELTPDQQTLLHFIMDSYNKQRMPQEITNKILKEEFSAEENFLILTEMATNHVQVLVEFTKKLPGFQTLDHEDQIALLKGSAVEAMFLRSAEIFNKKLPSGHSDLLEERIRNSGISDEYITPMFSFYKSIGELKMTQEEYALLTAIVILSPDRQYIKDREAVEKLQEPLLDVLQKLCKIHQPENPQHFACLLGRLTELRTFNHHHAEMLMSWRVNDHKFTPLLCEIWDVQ
Peroxisome proliferator-activated receptor delta (Homo sapiens), sequence (Q03181 whole entry, looked up): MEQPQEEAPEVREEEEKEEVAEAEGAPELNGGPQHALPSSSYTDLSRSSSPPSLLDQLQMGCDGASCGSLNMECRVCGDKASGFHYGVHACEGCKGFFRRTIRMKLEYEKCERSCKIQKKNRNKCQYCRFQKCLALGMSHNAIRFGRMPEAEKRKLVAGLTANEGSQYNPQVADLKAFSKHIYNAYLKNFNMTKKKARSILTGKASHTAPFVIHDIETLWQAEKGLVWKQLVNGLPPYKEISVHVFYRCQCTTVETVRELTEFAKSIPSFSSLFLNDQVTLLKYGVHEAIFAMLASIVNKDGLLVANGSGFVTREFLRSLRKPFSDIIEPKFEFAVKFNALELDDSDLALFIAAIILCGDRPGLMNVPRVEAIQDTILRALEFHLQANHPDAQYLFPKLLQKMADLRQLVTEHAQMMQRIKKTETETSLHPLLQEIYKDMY

CC(C)=CC(=O)O
not listed: [16] | [17] | [18] | [19]
inactive: all other assays above

CC(O)CN(CCCN(C)C)CCCN(C)C (stereo not given)
not listed: [2] | [3] | [5] | [9] | [11] | [17] | [18] | [19]
inactive: all other assays above

CC(C)COC(=O)c1ccccc1O
not listed: [3] | [4] | [15] | [17] | [18] | [19]
inactive: all other assays above

CC1(C)OC(=O)Nc2ccc(Br)cc21
not listed: [1] | [2] | [3] | [6] | [18] | [19]
inactive: all other assays above

CCCC(=O)O[C@]1(C(=O)CCl)[C@@H](C)C[C@H]2[C@@H]3CCC4=CC(=O)C=C[C@]4(C)[C@@]3(F)C(=O)C[C@@]21C
not listed: [4] | [6] | [11] | [13] | [14] | [15] | [19]
inactive: all other assays above

O=C(O)C1CCC1
not listed: [1] | [2] | [8] | [17] | [18]
inactive: all other assays above

c1ccc(SCCSc2ccccc2)cc1
not listed: [3] | [19]
inactive: all other assays above

C=C(C)C(=O)OCCC(C)OC(=O)C(=C)C (stereo not given)
not listed: [8] | [11] | [17] | [18] | [19]
inactive: all other assays above

COc1cc(C)cc(O)c1
not listed: [3] | [4] | [8] | [14] | [16] | [17] | [18] | [19]
inactive: all other assays above

N#CCN(CC#N)CCN(CC#N)CC#N
not listed: [2] | [3] | [4] | [6] | [12] | [17] | [18] | [19]
inactive: all other assays above

CCCOc1ccccc1-c1nc2n[nH]nc2c(=O)[nH]1
inactive: [2] | [3] | [4] | [5] | [6] | [7] | [8] | [17] | [13] | [15]

CCn1c(=O)c2c(nc(/C=C/c3ccc(OC)c(OC)c3)n2C)n(CC)c1=O
not listed: [1] | [2] | [4] | [6] | [11] | [19]
inactive: all other assays above

O=S(=O)(c1cccc2cnccc12)N1CCCNCC1
not listed: [2] | [4] | [6] | [8] | [11] | [12] | [14] | [18]
inactive: all other assays above
